From PubChem BioAssay
Many of the other results were omitted from the sample, so hits are more common in it than they were.
ERK EGF inh: inhibitors of EGF-stimulated ERK signaling pathway; Potency, µM (highest dose often 11.5 µM), for inactives: at the top dose activity change, negative = inhibition, actives largely listed as inhibitors; AID 1454; HEK293-V1b, EGF-stimulated phospho-ERK AlphaScreen; hit rate 0.41% among 130,000;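 further: plate controls were stimulated vehicle wells for no effect and unstimulated vehicle basal for full effect; nearly all actives have a fitted effect of over 55% in size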
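After overnight plating in 1% FBS, HEK293-V1b cells received test compound for half an hour, then a 5 min pulse of EGF (25 nM); ERK phosphorylation in lysates was read by bead-based AlphaScreen.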
NPSR antagonist: blocks cAMP signaling of the human neuropeptide S receptor; Q6W5P4; CHO-NPSR cells, cAMP TR-FRET, antagonist mode; Potency, µM (titrated, usually from 38.3 µM), without a hit: at the highest dose activity change, negative = inhibition, hits mostly inhibitors; hit rate 1% among 220,000; further: nearly all actives have a fitted effect of over 50% in size
Target sequence (Q6W5P4 whole entry, looked up): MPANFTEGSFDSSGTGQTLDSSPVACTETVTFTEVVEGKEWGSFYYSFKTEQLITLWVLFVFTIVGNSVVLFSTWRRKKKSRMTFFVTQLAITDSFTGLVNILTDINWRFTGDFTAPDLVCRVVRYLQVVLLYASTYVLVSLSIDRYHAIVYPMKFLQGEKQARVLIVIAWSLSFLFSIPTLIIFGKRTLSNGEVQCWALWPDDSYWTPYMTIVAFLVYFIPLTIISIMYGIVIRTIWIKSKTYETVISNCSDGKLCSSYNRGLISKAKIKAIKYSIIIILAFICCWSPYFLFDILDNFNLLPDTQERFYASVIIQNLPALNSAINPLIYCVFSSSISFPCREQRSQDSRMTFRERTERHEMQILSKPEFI
The depositor's hits bear a star; ? = inconclusive; / = not tested or not shown; [ ] = remark or other dose. The call rests on the fitted dose curve; in most records, active means well fitted curve in the direction sought with a large enough effect; inconclusive means small, poorly fitted or top-dose-only effect, or another doubt; inactive means no such curve, though single readings can be large; an effect the other way counts as inactive or inconclusive. Unless noted, on the % scale 0 is the no-effect control and ±100 the full control effect; potency means the concentration at half of the fitted maximal effect.

SMILES	ERK EGF inh	NPSR antagonist
CCSc1ccc2cc(OC)ccc2[n+]1CC	1%	4%
Cc1cc2sc3ccccc3c(=O)c2c(C)c1O	-2%	-19%
Cc1c(Nc2cc(N3CCOCC3)c3nonc3c2[N+](=O)[O-])c(=O)n(-c2ccccc2)n1C	-7%	3%
COc1ccc2c(c1)oc(=O)c1ccccc12	-12%[57.5 µM]	-15%
COc1ccc(OC)c2c1C(=O)C(Cl)=C(Cl)C2=O	28µM*	6.3µM*
C=CCN(CC(O)c1cccc([N+](=O)[O-])c1)C(C)CCc1ccccc1 (stereo not drawn)	6%[57.5 µM]	-47%
CC(=O)Nc1ccc(-c2csc(Nc3ccc(Cl)cn3)n2)cc1	1%	-7%
COC(=O)c1ccc(C(NC(=O)OCc2ccccc2)/C(F)=C/[C@@H](C)C(=O)N(C)Cc2cccnc2)cc1 (stereo partly drawn)	-1%	/
CCN(CC)S(=O)(=O)c1ccc(NC(=O)Nc2cccc(C(F)(F)F)c2)cc1	/	16µM*
Clc1cccc2c1Sc1ccccc1CC2N1CCNCC1 (stereo not drawn)	28µM*	?
CC(C)(C)NCC(O)COc1nsnc1N1CCOCC1 (stereo not drawn)	8%	7%[46.1 µM]
COc1cccc2[nH]c3c(N4CCc5ccccc5C4)ncnc3c12	22µM*	-35%
COc1ccc(NC(=O)/C(Cl)=C(/Cl)S(=O)Cc2ccccc2Cl)cn1 (stereo not drawn)	?	5µM*
CCNc1nc(NCC)n2c(SCC(=O)c3ccccc3F)nnc2n1	-2%	-1%
CCCC12CN3CC(C)(CN(C1)C3c1cccs1)C2=O (stereo not drawn)	7%[57.5 µM]	-1%[7.67 µM]
COc1cccc(N2CCN(c3ncnc4c3[nH]c3ccc(F)cc34)CC2C)c1 (stereo not drawn)	/	2.5µM*
COc1ccc(Oc2c(Cl)cnn(-c3ccc(Cl)c(Cl)c3)c2=O)cc1	/	10µM*
COc1ccc(NC(=O)/C(Cl)=C(/Cl)S(=O)(=O)Cc2ccc(C)cc2)cn1	/	4µM*
Cc1ccc(-c2cc(C(=O)OCn3nnc4ccccc4c3=O)c3ccccc3n2)cc1	-14%	-6%
CCCn1nnnc1NC(=O)c1cc(Cl)ccc1Cl	-15%	9%
C=CCN1C(=O)/C(=C\c2ccc(Oc3nc(N4CCOCC4)nc(N4CCOCC4)n3)c(OC)c2)SC1=S	?	-32%
O=C1CC(=O)N(CCc2ccccc2)C(=O)N1CCc1ccccc1	/	-13%[46.1 µM]
CC1=CC2=NC(=O)/C(=C\c3cccn3CCOc3ccccc3C)C(=N)N2O1	-6%[57.5 µM]	10µM*
CCOC(=O)/C=C/COc1ccccc1[N+](=O)[O-]	0%	8%
COc1ccc(C(=O)N2CCC[C@@]3(CCN(Cc4nccs4)C3)C2)cc1	-8%	/
SMILES	ERK EGF inh	NPSR antagonist
COc1ccc(OC)c2c1C(=O)c1ccccc1C2=O	/	-5%[46.1 µM]
COC(=O)CSc1nnc([C@H](Cc2ccccc2)NC(=O)OC(C)(C)C)o1	/	-9%[46.1 µM]
COc1ccc(-c2nnc(SCc3cc(C)ccc3C)n2N)cc1	/	-6%[46.1 µM]
CCc1ccc(-c2nc(NC(=O)c3ccc(OCC(=O)Nc4ccc(F)cc4)c(OC)c3)sc2C)cc1	-3%	6.3µM*
C(=N\Nc1nc(-c2ccccc2)cs1)/c1ccncc1	-3%	16%
Cc1ccc(CN2CCN(Cc3cnc(N4CCOCC4)s3)CC2CCO)cc1 (stereo not drawn)	4%	5%
CCN(CC)c1ccc(/C=N/N2CCN(Cc3ccc(Cl)cc3)CC2)c(O)c1	14µM*	35%
N#CC1=C(N)C(C#N)(C#N)[C@H](c2cccnc2)[C@H]2CN(C(=O)OCc3ccccc3)CC=C12	-23%	-38%
Cc1ccc(-c2cccc(C3CC=CC4C3C(=O)N(Cc3ccccc3)C4c3ccc4ccccc4c3)c2)cc1 (stereo not drawn)	8%[57.5 µM]	-14%
COc1ccc2c(c1)c1ccc3c(c1n2C)C(=O)C=CC3=O	32µM*	?
CCCn1c(-c2ccc(F)cc2)nc2c(NC3CC4CCC(C3)N4C)nc(C)nc21 (stereo not drawn)	1%	/
Cc1ccc(NC2=NC(c3ccco3)n3c(nc(C)cc3=O)N2)c(C)c1 (stereo not drawn)	/	-8%[46.1 µM]
O=C1N[C@H](Cc2ccccc2)C(=O)N1Cc1cccc2ccccc12	-11%	/
O=[N+]([O-])c1cccc(-c2ccc(C(=S)N3CCN(c4ccccc4)CC3)o2)c1	25µM*	-16%
OC1(c2ccc(Cl)cc2)CN(c2ccccc2)C2=[N+]1CCS2 (stereo not drawn)	-2%	10µM*
O=C(OCC(=O)N1CCc2ccccc21)c1cncc(Br)c1	-1%	-1%
N#Cc1cccc(NC(=O)CSc2nnc(-c3n[nH]c4ccccc34)o2)c1	32µM*	-1%
O=C(NNc1ccccc1)/C(=C\c1cccnc1)NC(=O)c1ccccc1	13%[57.5 µM]	12%
O=C(N1CCN=C1SCc1cccnc1)C12CC3CC(CC(C3)C1)C2	/	-8%[46.1 µM]
Cc1nnc(SCC(=O)NC(C)(C)C)n1NCc1c(F)cccc1Cl	3%	-7%
CCCCCc1cc(=O)oc2c(C(CCN3CCCCC3)c3cc(OC)c(OC)c(OC)c3)c(OC)cc(OC)c12 (stereo not drawn)	?	10µM*
CN1/C(=C\C(=O)c2cccnc2)C(C)(C)c2ccccc21	3%	11%
C[C@@H]1CC=C[C@H]2[C@H]1C(=O)N(Cc1ccccc1)[C@H]2c1ccc(F)c(/C=C/c2ccccc2)c1	-3%[57.5 µM]	-58%
CC1=CC(=O)C(C(C)C)=C/C1=N/OS(=O)(=O)c1ccccc1	?	4µM*
Cc1ccc(/C=C2\SC(=S)N(CCCC(=O)NNC(=O)c3ccccc3O)C2=O)cc1	3%[57.5 µM]	5%
SMILES	ERK EGF inh	NPSR antagonist
O=C(O)c1cccc(-c2ccc(/C=N/n3cnc4sc5c(c4c3=O)CCCC5)o2)c1	2%[57.5 µM]	7%
N#CC1=C(N)C(C#N)(C#N)C(c2ccncc2)C2CN(C(=O)OCc3ccccc3)CC=C12 (stereo not drawn)	-12%	4µM*
O=c1c2ccccc2sc2nc(C3CCCCC3)n(Cc3ccco3)c(=O)c12	/	10µM*
O=S1(=O)C=C(Sc2nc3ccccc3s2)c2ccccc21	/	10µM*
CC1=CCC(/C=N\Nc2nnc3c(n2)[nH]c2ccccc23)CC1 (stereo not drawn)	-4%	16%
CC(C)OC(=O)c1c(N)n(CCCN2CCOCC2)c2nc3ccccc3nc12	/	-6%[46.1 µM]
CCCCN1C(=O)c2ccc(C(=O)Nc3ccc(C)c(S(=O)(=O)N(C)C)c3)cc2C1=O	25µM*	-35%
CC1=NOC(=O)/C1=C/c1ccc(O)cc1	13%	-10%
Cc1ccc(C(=O)Nc2ccc(S(=O)(=O)N3CCOCC3)cc2)cc1	-2%	6%
C#C[C@]1(OC(C)=O)CCC2C3CCC4=CC(=O)CCC4C3CC[C@]21C (stereo partly drawn)	-8%	/
O=C(Cc1ccccc1I)Nc1ccccc1	-2%	/
COc1ccc(N=Nc2nc(-c3ccccc3)c(-c3ccccc3)[nH]2)cc1	?	-54%
O=C(CCNC(=O)c1ccccc1Cl)Nc1ccc(Br)c(C(F)(F)F)c1	28µM*	-6%
COc1cc(OC)c2c(C)cc(=O)oc2c1C(CCN1CCOCC1)c1ccc2c(c1)OCO2 (stereo not drawn)	-1%[57.5 µM]	-19%
CCOC(=O)CCc1nc2ccccc2[nH]1	/	9%[46.1 µM]
CCC(/C=C1\Sc2ccc(OC)cc2N1CC)=C\c1sc2ccc(OC)cc2[n+]1CCCS(=O)(=O)[O-]	?	-34%
N#CC1=C(c2ccccc2)/C(=C/c2ccccc2)OC1=O	/	2.5µM*
